Reference: PubChem BioAssay (EPA / NIEHS)
Active and inactive are the calls of the source. Rule for the calls: active = hit-call score of the fitted dose curve at least 0.9, where 1 is the maximum; inactive = score below 0.9.

Tests used:
Details in all cases: mRNA level, 48 h; actives raise or lower the signal
[1] = read-out: growth arrest and DNA damage 45 (GADD45A), GADD45A (gene 1647); assay: LTEA_HepaRG_GADD45A: Life Technologies and Expression Analysis (LTEA) Assay for growth arrest and DNA damage 45 (GADD45A) using HepaRG (AID 2283458)
Method in brief: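 Differentiated HepaRG cells exposed 48 h in serum-free induction medium to 8 concentrations, top 100 uM in half-log steps, 0.5% DMSO. GADD45A mRNA quantified by qRT-PCR, normalized to ACTB, GAPDH and POLR2A; bidirectional fit versus DMSO.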

[2] = read-out: Forkhead box O3 (FOXO3), FOXO3 (gene 2309); assay: LTEA_HepaRG_FOXO3: Life Technologies and Expression Analysis (LTEA) Assay for Forkhead box O3 (FOXO3) using HepaRG (AID 2283459)
Method in brief: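 Differentiated human HepaRG cells in serum-free induction medium were exposed in duplicate for 48 h to eight half-log concentrations up to 100 uM in 0.5% DMSO. FOXO3 mRNA was quantified by qRT-PCR, normalized to ACTB, GAPDH and POLR2A, with bidirectional fitting versus DMSO.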

[3] = read-out: ABC Transporter (ABCB1), ABCB1 (gene 5243); assay: LTEA_HepaRG_ABCB1: Life Technologies and Expression Analysis (LTEA) Assay for ABC Transporter (ABCB1) using HepaRG (AID 2283460)
Method in brief: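 Differentiated human HepaRG cells, plated 48 h then switched to serum-free induction medium, were exposed in duplicate to eight half-log concentrations up to 100 uM in 0.5% DMSO for 48 h. ABCB1 mRNA was measured by TaqMan qRT-PCR, normalized to ACTB/GAPDH/POLR2A.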

[4] = read-out: ABC Transporter (ABCC3), ABCC3 (gene 8714); assay: LTEA_HepaRG_ABCC3: Life Technologies and Expression Analysis (LTEA) Assay for ABC Transporter (ABCC3) using HepaRG (AID 2283462)
Method in brief: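 Human HepaRG, 48 h dosing, 8-pt half-log series from 100 uM, 0.5% DMSO vehicle, duplicates. ABCC3 mRNA by TaqMan qRT-PCR, housekeeping-normalized; bidirectional curve fit vs DMSO.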

[5] = read-out: ABC Transporter (ABCC2), ABCC2 (gene 1244); assay: LTEA_HepaRG_ABCC2: Life Technologies and Expression Analysis (LTEA) Assay for ABC Transporter (ABCC2) using HepaRG (AID 2283464)
Method in brief: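 HepaRG, 48 h post-plating; serum-free induction medium; cpd 8-pt, 100 uM top, half-log, 0.5% DMSO, duplicate, 48 h. Readout: ABCC2 mRNA by qRT-PCR, norm. ACTB/GAPDH/POLR2A. Bidirectional fit vs DMSO baseline.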

[6] = read-out: Broad substrate specificity ATP-binding cassette transporter ABCG2 (Homo sapiens) (UniProt Q9UNQ0); assay: LTEA_HepaRG_ABCG2: Life Technologies and Expression Analysis (LTEA) Assay for ABC Transporter (ABCG2) using HepaRG (AID 2283465)
Method in brief: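 Differentiated HepaRG cells in serum-free induction medium were exposed for 48 h, in duplicate, to eight half-log concentrations up to 100 uM in 0.5% DMSO. ABCG2 mRNA was measured by TaqMan qRT-PCR, normalized to ACTB, GAPDH and POLR2A, and fitted bidirectionally versus DMSO.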

[7] = read-out: ATP-citrate lyase (ACLY), ACLY (gene 47); assay: LTEA_HepaRG_ACLY: Life Technologies and Expression Analysis (LTEA) Assay for ATP-citrate lyase (ACLY) using HepaRG (AID 2283466)
Method in brief: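 Differentiated human HepaRG cells in serum-free induction medium exposed 48 h, in duplicate, to eight half-log concentrations from 100 uM top in 0.5% DMSO; ACLY mRNA measured by qRT-PCR, normalized to ACTB, GAPDH, POLR2A, fitted bidirectionally versus DMSO.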

[8] = read-out: Peroxisomal acyl-coenzyme A oxidase 1 (ACOX1) gene, ACOX1 (gene 51); assay: LTEA_HepaRG_ACOX1: Life Technologies and Expression Analysis (LTEA) Assay for Peroxisomal acyl-coenzyme A oxidase 1 (ACOX1) gene using HepaRG (AID 2283467)
Method in brief: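 Differentiated human HepaRG cells were exposed in duplicate for 48 h in serum-free induction medium to eight half-log concentrations up to 100 uM in 0.5% DMSO. ACOX1 mRNA was then quantified by TaqMan qRT-PCR, normalized to ACTB, GAPDH and POLR2A.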

[9] = read-out: Alkaline Phosphatase, Placental (ALPP) gene, ALPP (gene 250); assay: LTEA_HepaRG_ALPP: Life Technologies and Expression Analysis (LTEA) Assay for Alkaline Phosphatase, Placental (ALPP) gene using HepaRG (AID 2283468)
Method in brief: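 HepaRG, 48 h plating then 48 h dosing, serum-free induction medium, 0.5% DMSO. 8 conc, half-log, max 100 uM, duplicates. Endpoint: ALPP transcript by qRT-PCR, housekeeping-normalized; gain or loss fitted vs DMSO.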

[10] = read-out: Bcl-2 (BAD) gene, BAD (gene 572); assay: LTEA_HepaRG_BAD: Life Technologies and Expression Analysis (LTEA) Assay for Bcl-2 (BAD) gene using HepaRG (AID 2283469)
Method in brief: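 Differentiated human HepaRG cells in serum-free induction medium were exposed in duplicate for 48 h to eight concentrations (top 100 uM, half-log steps, 0.5% DMSO). BAD mRNA was quantified by qRT-PCR normalised to ACTB, GAPDH and POLR2A, with bidirectional fitting versus DMSO.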

[11] = read-out: Bcl-2 (BAX) gene, BAX (gene 581); assay: LTEA_HepaRG_BAX: Life Technologies and Expression Analysis (LTEA) Assay for Bcl-2 (BAX) gene using HepaRG (AID 2283470)
Method in brief: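 Differentiated HepaRG cells exposed 48 h in serum-free induction medium, eight half-log concentrations from 100 uM, in duplicate, 0.5% DMSO vehicle. BAX mRNA by TaqMan qRT-PCR, normalised to ACTB, GAPDH and POLR2A.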

[12] = read-out: adenosine kinase (ADK) gene, ADK (gene 132); assay: LTEA_HepaRG_ADK: Life Technologies and Expression Analysis (LTEA) Assay for adenosine kinase (ADK) gene using HepaRG (AID 2283471)
Method in brief: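 ADK expression quantified by qRT-PCR, normalised to three housekeeping genes, after 48 h exposure of HepaRG cells to eight concentrations (top 100 uM, half-log steps, duplicate, 0.5% DMSO). Up- or down-regulation fitted relative to vehicle.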

[13] = read-out: Alpha-fetoprotein (AFP) gene, AFP (gene 174); assay: LTEA_HepaRG_AFP: Life Technologies and Expression Analysis (LTEA) Assay for Alpha-fetoprotein (AFP) gene using HepaRG (AID 2283472)
Method in brief: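 Differentiated human HepaRG cells exposed 48 h in serum-free induction medium, 8-point half-log series from 100 uM in 0.5% DMSO, duplicate. AFP mRNA by qRT-PCR, normalized to ACTB, GAPDH, POLR2A; bidirectional fit vs DMSO.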

BCL2L11 (gene 10018) = assay: LTEA_HepaRG_BCL2L11: Life Technologies and Expression Analysis (LTEA) Assay for Bcl-2 (BCL2L11) gene using HepaRG (AID 2283473)
Method in brief: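 Read-out is BCL2L11 transcript level by qRT-PCR, normalized to three housekeeping genes and fitted bidirectionally against 0.5% DMSO vehicle. HepaRG cells received chemicals for 48 h in serum-free induction medium, 100 uM down in half-log dilutions.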

[14] = read-out: Apolipoprotein A-V (APOA5) gene, APOA5 (gene 116519); assay: LTEA_HepaRG_APOA5: Life Technologies and Expression Analysis (LTEA) Assay for Apolipoprotein A-V (APOA5) gene using HepaRG (AID 2283474)
Method in brief: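 Readout is APOA5 transcript level by qRT-PCR on Fluidigm dynamic arrays, normalized to three housekeeping genes. HepaRG cultures received chemicals for 48 h at up to 100 uM (half-log steps, 0.5% DMSO), with gain or loss scored relative to DMSO.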

[15] = read-out: Bcl-2 (BID) gene, BID (gene 637); assay: LTEA_HepaRG_BID: Life Technologies and Expression Analysis (LTEA) Assay for Bcl-2 (BID) gene using HepaRG (AID 2283476)
Method in brief: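 Gene expression by qRT-PCR in HepaRG cells after 48 h exposure, duplicate wells, eight half-log concentrations topping at 100 uM in 0.5% DMSO. Normalized to ACTB, GAPDH, POLR2A; bidirectional fitting relative to DMSO.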

[16] = read-out: Apoptosis regulator Bcl-2 (Homo sapiens) (UniProt P10415); assay: LTEA_HepaRG_BCL2: Life Technologies and Expression Analysis (LTEA) Assay for Bcl-2 gene using HepaRG (AID 2283475)
Method in brief: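 Differentiated human HepaRG cells in serum-free induction medium exposed 48 h, in duplicate, to 8-point half-log series from 100 uM in 0.5% DMSO. BCL2 mRNA by qRT-PCR (TaqMan/Fluidigm), normalized to ACTB, GAPDH, POLR2A; bidirectional fit against DMSO.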

[17] = read-out: growth arrest and DNA damage 45 (GADD45B), GADD45B (gene 4616); assay: LTEA_HepaRG_GADD45B: Life Technologies and Expression Analysis (LTEA) Assay for growth arrest and DNA damage 45 (GADD45B) using HepaRG (AID 2283461)
Method in brief: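 HepaRG, ~100,000 cells/well, 48 h plating; serum-free induction medium; cpd 100 uM top, half-log x8, 0.5% DMSO, duplicate, 48 h; lysis in RLT, RNA isolation, qRT-PCR; norm ACTB/GAPDH/POLR2A; bidirectional fit vs DMSO.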

Measured: outcome

Sequence of Broad substrate specificity ATP-binding cassette transporter ABCG2 (Homo sapiens) (Q9UNQ0 whole entry, looked up): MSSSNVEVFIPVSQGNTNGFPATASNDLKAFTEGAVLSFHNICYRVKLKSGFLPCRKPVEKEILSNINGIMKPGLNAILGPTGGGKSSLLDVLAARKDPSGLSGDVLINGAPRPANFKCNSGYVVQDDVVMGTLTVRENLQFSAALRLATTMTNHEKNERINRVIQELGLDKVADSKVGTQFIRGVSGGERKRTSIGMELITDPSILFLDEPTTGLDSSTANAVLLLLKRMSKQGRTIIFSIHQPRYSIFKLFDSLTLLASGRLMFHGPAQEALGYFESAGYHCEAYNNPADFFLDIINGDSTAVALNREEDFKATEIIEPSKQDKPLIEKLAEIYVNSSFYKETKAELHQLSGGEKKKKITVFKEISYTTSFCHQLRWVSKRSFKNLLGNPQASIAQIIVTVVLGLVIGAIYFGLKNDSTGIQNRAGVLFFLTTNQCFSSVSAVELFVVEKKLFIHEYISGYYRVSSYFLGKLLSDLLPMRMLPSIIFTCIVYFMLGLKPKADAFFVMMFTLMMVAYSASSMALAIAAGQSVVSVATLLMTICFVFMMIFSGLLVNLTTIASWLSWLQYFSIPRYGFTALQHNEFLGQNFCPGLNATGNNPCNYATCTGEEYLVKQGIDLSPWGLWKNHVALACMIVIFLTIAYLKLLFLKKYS
Sequence of Apoptosis regulator Bcl-2 (Homo sapiens) (P10415 whole entry, looked up): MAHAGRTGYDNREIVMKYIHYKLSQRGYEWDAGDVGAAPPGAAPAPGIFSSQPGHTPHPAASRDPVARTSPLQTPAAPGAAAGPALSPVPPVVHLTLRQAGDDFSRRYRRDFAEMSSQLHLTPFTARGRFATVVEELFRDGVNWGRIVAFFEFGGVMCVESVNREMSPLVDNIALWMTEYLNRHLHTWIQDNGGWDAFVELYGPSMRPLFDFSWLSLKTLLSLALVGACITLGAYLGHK

CCCCN(CCCC)N=O
inactive: [1] | [2] | [3] | [4] | [5] | [6] | [7] | [8] | [9] | [10] | [11] | [12] | [13] | BCL2L11 (gene 10018) | [14] | [15]

Nc1ccc2ccccc2c1
inactive: [1] | [2] | [3] | [4] | [5] | [6] | [7] | [8] | [9] | [10] | [11] | [13] | BCL2L11 (gene 10018) | [14] | [16] | [15]

c1ccc(OP(Oc2ccccc2)Oc2ccccc2)cc1
inactive: [1] | [2] | [3] | [4] | [5] | [6] | [7] | [8] | [9] | [10] | [11] | [12] | [13] | BCL2L11 (gene 10018) | [14] | [15]

Cc1cccc(N)c1
inactive: [1] | [2] | [3] | [17] | [4] | [5] | [6] | [7] | [8] | [9] | [10] | [11] | [13] | BCL2L11 (gene 10018) | [14] | [15]

Cc1ccc([N+](=O)[O-])cc1C
inactive: [1] | [2] | [3] | [4] | [5] | [6] | [7] | [8] | [9] | [10] | [11] | [13] | BCL2L11 (gene 10018) | [14] | [15]
